Laboratory results reported in PubChem BioAssay (NCI).
About 83,000 compounds went through this panel and 20% of them were active in at least one assay; those are over-represented in the sample as a whole.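 For each line, cells grew in 96-well plates with the test compound present at a single concentration for 48 hours.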 Values without a mark were called inactive. Activity calls are given as the source filed them. Rule for the calls: active = growth percent below 10; inactive = the rest.

Tests used:
Assay in all cases: NCI-60 one-dose screen, 48 h (100 = growth as untreated, 0 = no growth, -100 = all killed)
Conditions in all cases: 10 µM unless noted
HCT-15 colon = tested on: HCT-15 colon
HT29 colon = tested on: HT29 colon
SNB-75 CNS = tested on: SNB-75 CNS
SNB-19 CNS = tested on: SNB-19 CNS
U251 CNS = tested on: U251 CNS
PC-3 prostate = tested on: PC-3 prostate
SK-MEL-5 melanoma = tested on: SK-MEL-5 melanoma
UACC-62 melanoma = tested on: UACC-62 melanoma
LOX IMVI melanoma = tested on: LOX IMVI melanoma
SK-MEL-28 melanoma = tested on: SK-MEL-28 melanoma

SMILES	growth (HCT-15 colon)	growth (HT29 colon)	growth (SNB-75 CNS)	growth (SNB-19 CNS)	growth (U251 CNS)	growth (PC-3 prostate) [%]	growth (SK-MEL-5 melanoma)	growth (UACC-62 melanoma)	growth (LOX IMVI melanoma)	growth (SK-MEL-28 melanoma)
CCCn1cnc2c(c1=N)C(c1ccc(F)cc1)c1sc3c(F)cccc3c1O2 (stereo unspecified)	28%	63.6%	26%	35.4%	30.8%	50.1	42.2%	12.1%	43.4%	56%
O=S(=O)(NCCNc1nccc(-c2c(-c3ccc(F)c(O)c3)nc3sccn23)n1)c1ccc(F)cc1	29.9%	16.7%	64.1%	59.1%	45.5%	29.9	-41.5% (active)	4.93% (active)	16.6%	20.5%
O=c1c2c3c(sc2n2c(-c4cc(-c5ccccc5)no4)nnc2n1Cc1ccccc1)CCCC3	96.9%	108%	76.2%	55.7%	94.3%	71.8	105%	80.7%	81%	127%
CC(=O)OC(c1ccccc1)C1CCOC1=O (stereo unspecified)	97.1%	99.5%	79.2%	109%	99.1%	100	102%	87.2%		113%
O=C(CN1CCCCCC1)Nc1nc2ccc(NCc3ccc(Cl)cc3)cc2s1	99.2%	95.7%	94.2%	95.8%	95.8%	84.3	98.4%	88.5%		104%
O=C(N/N=C\c1ccccc1S(=O)(=O)O)N/N=C/c1ccccc1S(=O)(=O)O	104%	105%	95.5%	99.8%	99.9%	96.3	106%	98.1%		101%
C=C(c1ccc(OC)c(/C=C/C(=O)c2ccc3c(c2)OCO3)c1)c1cc(OC)c(OC)c(OC)c1	-8.44% (active)	10.2%	5.07% (active)	30.9%	11%	26.5	0.661% (active)	2.65% (active)	-51.1% (active)	11.5%
CN1CCN(CCOc2ccc(-c3cnc4c(-c5cccc(F)c5F)cnn4c3)cc2)CC1	-8.62% (active)	-46.1% (active)	115%	8.04% (active)	-32.4% (active)	90.5	-32.4% (active)	-36.1% (active)	-95.8% (active)	-18.7% (active)
[2H]C([2H])([2H])Oc1ccc(F)cc1/C=C/C(=O)/C=C(/C=C/c1cc(F)ccc1OC([2H])([2H])[2H])OB(F)F	63.8%	80.2%	94%	94.9%	43.3%	66.7	94.5%	68.8%	57.1%	94.2%
CCOC(=O)C(=Cc1ccc(-c2ccccc2)cc1)C(=O)OCC	13.3%	4.16% (active)	38%	54.9%	21.3%	31.8	54.8%	35.4%	-56.6% (active)	31.1%
Fc1cc(Nc2ccc3c(OCCCN4CCOCC4)cccc3n2)ccc1Cl	-13.4% (active)	-49.3% (active)	37.3%	17.8%	14.4%	30.6	63.6%	-31.7% (active)	-78.7% (active)	-35.8% (active)
COc1ccc(C(=O)/C=C/c2ccc(N3CCCCC3)cc2)cc1OC	94.9%	95.1%	84.3%	91.3%	95.6%	81	90.4%	75.3%	97.1%	102%
CCNC(=O)Oc1ccc(/C(=C(/C)Cc2ccc(OC)cc2)c2ccc(OCCN3CCCCC3)cc2)cc1	38.9%	1.16% (active)	69%	76%	47.5%	55.6	46.2%	58.4%		67.6%
